Compound activity deposited in PubChem by National Center for Advancing Translational Sciences (NCATS).
This is one part of a sample in which hits are shown more often than they occur.
TDP-43 tox inh: qHTS of TDP-43 Inhibitors: NCGC Sytravon Library Screen; yeast TDP-43 toxicity rescue, BacTiter-Glo growth, 24 h; Potency, µM (series often up to 46.1 µM), usual class: activators; actives 0.45% (n = 45,000); active = well fitted activation curve with a large enough effect; note: nearly all actives have a fitted effect of over 55% in size
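TDP-43-expressing yeast, pregrown in raffinose, seeded at OD600 0.02 in galactose medium with compound for 24 hr at 30 deg C. Growth read by BacTiter-Glo luminescence, so rescue of toxicity appears as activation.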
A number is an active result; i = inactive.

SMILES | TDP-43 tox inh
COc1nc(Nc2ccc([N+](=O)[O-])cc2)nc(NC2CCCCC2)n1 | 16µM
Oc1c(Cl)cc(Cl)cc1/C=C/c1ccc2cccc(O)c2n1 | i
CCOc1ccc(NC(=O)CNC(=O)COc2ccccc2)cc1 | i
CN1CCN(c2ccc(-c3cccc4nccn34)cn2)CC1 | i
CN(Cc1ccc(F)cc1)C(=O)C(c1ccccc1)c1ccccc1 | i
COc1ccccc1Nc1ccc(C(=O)O)cc1[N+](=O)[O-] | i
CCOC(=O)N1CCN(c2nc(-c3ccccc3)c3ccccc3n2)CC1 | i
COc1ccc(NC(=O)Cn2c(=O)oc3cc(S(=O)(=O)N4CCCC4)ccc32)cc1OC | i
Cc1ccc(C2C(C#N)=C(N)N(c3cccnc3)C3=C2C(=O)CCC3)c(C)c1 (centres undefined) | i
CCOC(=O)NC(=S)Nc1cccc(NC(=S)NC(=O)OCC)c1 | i
CCC(CC)C(=O)NCCCCc1ccccc1 | i
CCCNC(=O)COC(=O)c1c2c(nc3ccccc13)CCC2 | i
O=C(Nc1ccc2ccccc2c1)c1ccccc1O | i
COc1ccccc1Oc1ccnc2cc(Cl)ccc12 | i
NC(=O)C1(N2CCCCC2)CCN(C(=O)Nc2ccc(F)cc2F)CC1 | i
Cc1cccc(CSCCNC(=O)CN(c2ccccc2)S(=O)(=O)N(C)C)c1 | i
O=C(COC(=O)/C=C/c1ccccc1Cl)NC(=O)Cc1ccccc1 | i
COc1ccc(-c2csc(NCc3ccco3)n2)cc1C | 17.8µM
CC(C)c1ccc(NC(=O)C2Cc3c(-c4ccc(Cl)cc4)ccnc3O2)cc1 (centres undefined) | i
Cc1ccc(NC(=O)C2(C)CCN2Cc2cccc3c2OCO3)cc1O (centres undefined) | i
C=CCn1c(-c2ccccc2OC)n[nH]c1=S | i
CCOc1cc(/C=C2/C(=O)ON=C2C)ccc1OCc1ccccc1 | i
Cc1ccc(CN2C(=O)c3ccccc3CC2(C)C(=O)NC2CCCCC2)cc1 (centres undefined) | i
COc1cc(/C=C/C(=O)O)ccc1OCc1ccc([N+](=O)[O-])cc1 | i
COc1cc(/C=C/C(=O)O)ccc1OS(=O)(=O)c1ccc(C)cc1 | i
SMILES | TDP-43 tox inh
COc1ccc(/C=C/C(=O)O)cc1Cl | 11.2µM
CCOc1ccccc1NC(=O)c1ccccc1-c1ccccc1 | i
S=C(NCc1ccccc1)NCc1ccc(CNC(=S)NCc2ccccc2)cc1 | i
CC1Cc2ccccc2N1C(=O)COC(=O)Cn1nnc(-c2ccccc2)n1 (centres undefined) | i
O=C(CN1C(=O)NC2(CCOc3ccccc32)C1=O)NCc1ccccc1 (centres undefined) | i
COc1ccc(N2CCN(C(=S)NC(=O)c3cccs3)CC2)c([N+](=O)[O-])c1 | 28.2µM
CC1CCN(C(=O)CSc2nnc(-c3cccnc3)o2)CC1 | i
CCCCSc1nc(C)c(C(C)=O)cc1C#N | 6.3µM
CCSc1ncc(Cl)c(C(=O)Nc2c(C(=O)Nc3ccc(Cl)cc3)oc3ccccc23)n1 | i
O=C(Nc1ccc(N2CCOCC2)cc1)c1cc2c(s1)CCCCC2 | 16µM
COc1ccc(C2c3ccc(O)cc3Oc3ncn4nc(-c5cccnc5)nc4c32)cc1OC (centres undefined) | i
CCOc1cc(-c2nc(C)c(C(C)=O)n2O)ccc1OCC(=O)Nc1ccccc1 | 11.2µM
COc1cc2c(cc1OC)CN(C(=O)Nc1ccccc1)CC2 | i
CCOc1cccc(C(=O)NC(=S)Nc2cccc(C)c2)c1 | 20µM
COc1ccc(Cl)cc1NC(=O)CSC1=NN2CCCC(=O)N=C2S1 | 14.1µM
CNc1ccc2ncc(-c3ccccc3C(C)=O)n2n1 | i
CCN(Cc1ccccc1)C(=O)COC(=O)c1n[nH]c2ccccc12 | i
Cc1ccc(-n2c(=O)c3c(cnn3C)n(Cc3ccc(Cl)cc3)c2=O)cc1 | i
CC(=O)N1CCN(C(=O)C2CCN(S(=O)(=O)c3ccccc3C(F)(F)F)CC2)CC1 | i
O=C(Nc1ccc(N2CCOCC2)cc1)c1ccc(Br)o1 | i
CN(C)CCN[C@H]1CCC2C3CC=C4C[C@@H](O)CC[C@]4(C)C3CC[C@@]21C (some centres undefined) | i
Cc1ccc(NC(=O)Cn2cc(C(=O)C3CCCCC3)c3ccccc32)cc1 | i
O=C(Cc1ccccc1)NNC(=S)NC(=O)c1cccnc1 | i
O=S(=O)(NCc1ccco1)c1ccc(Cl)cc1Cl | i
CCOC(=O)C1(C)CCCN1C(=O)c1ccc(C(=O)OC)cc1 (centres undefined) | i
CNc1cncc(-c2ccc(OC)c(OC)c2)n1 | 11µM
O=C(COc1ccc2ccccc2c1)NNC(=O)C(=O)Nc1ccccc1 | i
CN(Cc1ccc(F)cc1)C(=O)COc1ccccc1-c1ccccc1 | 25µM
O=C(COC(=O)c1c2ccccc2cc2ccccc12)NCC(F)(F)F | 22µM
Cc1c(Cl)cccc1NC(=O)C1CCCN(c2nnc(-n3c(C)ccc3C)s2)C1 (centres undefined) | i
